Most compounds without a hit are left out; they make up all but 19% or so of the library.
Cycloheximide cs: affects cycloheximide protein synthesis inhibition readout, counter-screen | max response, % | AID 2314 | cell reporter, cycloheximide protein synthesis inhibition counterscreen | actives 12% (n = 300,000); in the data active means max response mostly above about 13%, no sharp cut-off; inactive means mostly below about 14%; further: read at 38.3 µM for the half of the compounds with a filed dose
Pf growth 96h: inhibits malaria parasite growth, 96 h | P. falciparum luciferase reporter growth, 96 h | Potency, µM (titrated, usually from 28.7 µM), hits mostly inhibitors | actives 6.9% (n = 320,000) | AID 504834
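P. falciparum expressing integrated firefly luciferase grown in erythrocytes (2% hematocrit, 0.05% parasitemia final) with compounds for 96 hours at 37 C, 5% CO2. Growth inhibition read as loss of luminescence after adding luciferase detection reagent.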
Shiga toxin inh: Shiga toxin inhibition. AID 2315. actives 9.2% (n = 290,000). inhibition, % at 38.7 µM. Vero cells, Shiga toxin protein synthesis inhibition reporter; in the data active means inhibition mostly above about 28%, no sharp cut-off; inactive means mostly below about 43%
SARS PLP yeast: SARS-CoV PLP inhibition in yeast; S. cerevisiae expressing SARS-CoV PLpro, growth rescue; Potency, µM (highest dose often 32.9 µM), actives largely listed as activators; actives 0.19% (n = 330,000); calls by dose curve; further: nearly all actives have a fitted effect of over 55% in size
AMA1-RON2 inh: inhibitors of Plasmodium falciparum AMA1-RON2 interaction; Potency, µM (titrated, usually from 58.2 µM), hits mostly inhibitors; actives 0.2% (n = 360,000); AID 720542; AlphaScreen AMA1-biotinylated RON2 peptide binding; further: nearly all actives have a fitted effect of over 45% in size
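AMA1 (3D7) with his tag at 25 nM final met compounds first, then biotinylated RON2 peptide at 25 nM; detection used donor plus acceptor beads, 10 µg/mL apiece, read by AlphaScreen after 30 min at room temperature.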
Pf growth 48h: inhibits P. falciparum growth in the first generation, 48 h; actives 5.9% (n = 310,000); Potency, µM (series often up to 28.7 µM), most hits filed as inhibitors; P. falciparum luciferase growth in erythrocytes, 48 h
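Luciferase-expressing P. falciparum in infected erythrocytes (2% hematocrit, 0.1% parasitemia final) in RPMI 1640/0.5% Albumax were exposed to compound for 48 hours at 37 C, 5% CO2; growth read as luminescence.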
Numbers stand for hits; n = inactive; u = inconclusive; x = no result given; [ ] = remark or other dose. Unless noted, the call rests on the fitted dose curve; in most records, active means well fitted curve in the direction sought with a large enough effect; inconclusive means small, poorly fitted or top-dose-only effect, or another doubt; inactive means no such curve, though single readings can be large; an effect the other way counts as inactive or inconclusive.

SMILES | Cycloheximide cs | Pf growth 96h | Shiga toxin inh | SARS PLP yeast | AMA1-RON2 inh | Pf growth 48h
Cc1cccc(NC(=O)COC(=O)CCc2c[nH]c3ccccc23)c1 | x | n | x | n | n | n
COc1cc(SC)ccc1C(=O)NCCc1ccccc1 | 49 | n | 74 | n | n | n
CC(=O)c1coc2c1cc(O)c1ccccc12 | n | u | n | n | n | x
CC1(C(=O)NS(=O)(=O)C2CC2)CCN(C(=O)COCc2ccccc2)C1 (stereo unspecified) | x | x | x | x | n | x
Nc1c(C(=O)NC2CCCC2)c2nc3ccccc3nc2n1N | 71 | n | 43 | n | n | n
Cc1ccc(S(=O)(=O)N2[C@H](CC(=O)c3cccs3)OC[C@@H]2C)cc1 | x | x | x | x | n | x
CN(CC(=O)Nc1ccc(Cl)cc1)CC(=O)Nc1sc2c(c1C(N)=O)CCC2 | x | x | x | x | n | x
CCCN(CCO)C1CCN(CCc2ccccc2)CC1 | n | n | n | n | n | n
Nc1ccccc1/C=C/c1ccccc1N | x | x | x | x | n | x
COc1ccccc1-c1nnc(SCc2nc3ccccc3s2)n1C | n | n | n | n | n | n
CCOC(=O)CSc1nc(C2CC2)nc2ccccc12 | n | n | n | n | n | n
CCOC(=O)C1=CCN(S(=O)(=O)c2ccc(C)cc2)C1c1cccs1 (stereo unspecified) | x | x | x | x | n | x
CN(c1cccc(NC(=O)COc2ccccc2)c1)S(C)(=O)=O | 43 | n | 75 | n | n | n
CCC(=O)N1CCc2cc(S(=O)(=O)NCCCN(CC)Cc3ccccc3)ccc21 | n | n | n | n | n | n
O=C1CCN(CCc2ccccc2)CCN1C(CSc1ccc(Br)cc1)c1ccccc1 (stereo unspecified) | 33.4 | x | n | x | x | x
CS(=O)(=O)N(CC(=O)N1CCCCCC1)c1cccc(F)c1 | n | u | x | n | n | n
CC(C)(C)C(O)(CC#CCN1CCCC1)c1ccccc1 (stereo unspecified) | n | n | n | n | n | n
CN(Cc1ccccc1)c1nc2nonc2nc1N1CCCC(CN2CCCC2=O)C1 (stereo unspecified) | n | u | n | n | n | u
COc1ccc(CN2C(=O)c3cccnc3C2=O)cc1S(=O)(=O)NCc1ccco1 | 21.0 | u | 51.2 | n | n | n
COc1ccc(C(=O)COc2ccccc2C#N)cc1 | 28 | n | 60 | n | n | n
CC(=O)Nc1ccc(S(=O)(=O)NC2(C(F)(F)F)NC(=O)N(c3ccc(C)cc3)C2=O)cc1 (stereo unspecified) | n | 9.28µM | n | n | n | n
O=C(c1ccc(-c2ccccc2)cc1)c1ccccc1C(=O)N1CCOCC1 | n | x | n | n | n | n
CC(C)(C)CC(=O)Nc1nnc(-c2cccs2)s1 | 43 | u | 67 | n | n | n
CCN1CCN(c2ccc(S(=O)(=O)N3CCOCC3)cc2NC(=O)/C=C/c2ccc(C)cc2)CC1 | x | u | x | n | n | n
Cc1cccc(C(=O)N[C@@H](C)C(=O)N2CCN(c3ncccn3)CC2)c1 | x | n | x | n | n | n
SMILES | Cycloheximide cs | Pf growth 96h | Shiga toxin inh | SARS PLP yeast | AMA1-RON2 inh | Pf growth 48h
COc1cc(/C=N/NC(=Nc2ccc(C)cc2)c2nc3ccccc3s2)ccc1O | 42 | x | 100 | n | n | n
Cc1c(NC(=O)COc2ccc(C(C)C)cc2)c(=O)n(-c2ccccc2)n1C | n | 13µM | n | n | n | n
[O-]c1c[n+](-c2ccccc2)no1 | n | n | n | n | n | n
COc1ccc(C(=O)Cc2nnc(C)s2)c(OC)c1 | n | n | n | n | n | n
CCOc1cccc(N2C(=O)CC(NCc3ccc(S(N)(=O)=O)cc3)C2=O)c1 (stereo unspecified) | n | u | n | n | n | n
Cc1cc(NS(=O)(=O)c2c(C(=O)N3CCOCC3)c(C)n(C)c2C)ccc1Br | n | n | n | n | n | n
CC1(C)CC(=O)C2=C(C1)Nc1ccccc1NC2c1nc2ccccc2[nH]1 (stereo unspecified) | 42 | u | 118 | n | n | x
Cn1c(=O)c2c(-c3ccccc3)n(-c3ccccc3N)cc2n(C)c1=O | x | x | x | x | n | x
CCOC(=O)C1CCN(S(=O)(=O)c2cc(Br)cc3c2N(C(C)=O)C(C)C3)CC1 (stereo unspecified) | n | u | n | n | n | 8.3µM
Cc1cc(C)c(S(=O)(=O)N2CCN(S(=O)(=O)N3CCOCC3)CC2)c(C)c1 | n | 2.3µM | n | n | n | n
O=C(NC(=O)c1cnccc1C(F)(F)F)Nc1ccccc1 | n | n | n | n | n | n
NNc1nc(-c2ccccc2)cs1 | 34.2 | u | n | n | n | n
Cc1oc2cc(O)ccc2c(=O)c1Oc1ccc2ccccc2c1 | n | n | 38 | n | n | n
Cc1cc(S(=O)(=O)NC(C)c2nnc3ccccn23)ccc1Br (stereo unspecified) | x | x | x | n | n[11.6 µM] | x
CCN(CC)C(=O)C1CCCN(c2ccc([N+](=O)[O-])cc2/C=N/NC(=O)c2cccc([N+](=O)[O-])c2)C1 (stereo unspecified) | n | 10.4µM | n | n | n | u
Cc1ccc(S(=O)(=O)N2CC3=C(C2)C2CC2(C)C3)cc1 (stereo unspecified) | x | x | x | x | n | x
C=CCNc1cnn(-c2ccc(C)cc2)c(=O)c1Sc1ccc(C)cc1 | n | u | n | n | n | u
CC(C)(C)c1ccc(C(=O)NNC(=O)c2cccc(Br)c2)cc1 | 15.8 | n | n | n | n | n
O=C1/C(=C\c2ccccc2)C2OCC=C3CN4CCC56c7ccccc7N1C5C2C3CC46 (stereo unspecified) | n | 2.62µM | n | n | n | 2.33µM
CC(C)(C)n1ncc2c(=O)n(CC(=O)N3CCCc4ccccc43)cnc21 | n | 1.9µM | n | n | n | n
O=C(Nc1ccc(F)cc1)c1cc(S(=O)(=O)Nc2ccc(F)cc2)cs1 | n | 12µM | n | n | n | n
CCCCn1c(N)c(N(CC(C)C)C(=O)c2cc(-c3ccc(OC)c(OC)c3)nc3ccccc23)c(=O)[nH]c1=O | x | u | x | n | n | 1.3µM
Cc1nn2c(-c3cccc(NC(=O)c4ccco4)c3)nnc2c2ccccc12 | 22.4 | n | n | n | n | 9.28µM
COc1ccc(-c2noc(CCC(=O)N3CCN(c4cccc(C)c4C)CC3)n2)cc1 | x | x | x | n | n | x
CN(c1ccc(C(=O)NCc2cccnc2)cc1)S(=O)(=O)c1ccc(Cl)cc1 | n | n | n | n | n | n
COc1ccccc1C(=O)COC(=O)c1cccs1 | x | x | x | n | n | x
Cc1c(Cl)cccc1NC(=O)NCc1cccnc1 | n | n | n | n | n | n
O=C(CCSc1ccc(Cl)cc1)N1CCN(c2ncccn2)CC1 | 16.7 | n | n | n | n | n
COc1ccc(Cl)cc1NC(=S)NCc1ccc(S(N)(=O)=O)cc1 | n | 11.7µM | n | n | n[2.32 µM] | n
COC(=O)C(NC(=O)COc1ccccc1)(Nc1nc2c(s1)CCCC2)C(F)(F)F (stereo unspecified) | n | 10µM | n | n | n | u

Screens as filed in PubChem BioAssay.
